Bioassay records from PubChem.
A549 viability = A549 cytotoxicity, counter-screen for Nrf2 inhibitors | A549 ARE-Fluc cells, CellTiter-Fluor viability, 18-24 h | Potency, µM (top dose mostly 46 µM), inactives show top-dose activity change, negative = cytotoxicity, actives largely listed as inhibitors | 390,000 compounds, 0.16% hits | AID 504648; note: % is set by controls: 0 for no effect and ±100 for the full control effect
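A549 ARE-Fluc cells in 5% FBS OPTI-MEM, 5000 cells/well, rested 2 h then exposed to compounds in concentration-response for 18-24 h at 37 °C. Viability by CellTiter-Fluor fluorescence (Ex 405/Em 525) after 30 min; luciferase luminescence (BugLite, 15 min, RT) read afterwards.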
HepG2 tox = counter-screen for TGF-b inhibitors: cytotoxicity in HepG2 cells; 410,000 compounds, 0.76% hits; HepG2 CAGA-GFP viability, ATP luminescence, 18 h; Potency, µM (doses to about 46.1 µM), for the others: at the highest dose activity change, negative = cytotoxicity, actives largely listed as cytotoxic
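HepG2 CAGA-GFP cells (1000/well, DMEM with 1% FBS) received compound, then TGF-beta at 500 pg/mL final, and were incubated 18 hours at 37 degrees C. Viability was read by CellTiter-Glo luminescence. Media-only wells were set as complete cell-killing and DMSO as no toxicity.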
S2 tox = cell viability loss in ATXN counter-screen | S2 cells (HEK-293 line with an ATXN2-luciferase reporter) viability, CellTiter-Fluor protease fluorescence, 24 h | Potency, µM (titrated, usually from 56.7 µM), hits mostly cytotoxic | 400,000 compounds, 0.49% hits; note: nearly all actives have a fitted effect of over 40% in size
TGFb inhibitor = inhibitors of TGF-b signaling. HepG2 CAGA-GFP TGF-b/SMAD3 reporter, GFP fluorescence, 18 h; TGF-beta stimulated, 500 pg/mL final. Potency, µM (top dose mostly 46.1 µM), inactives show top-dose activity, negative = inhibition, usual class: inhibitors. 410,000 compounds, 1.2% hits. AID 588855; note: % is set by controls: 0 for no effect and ±100 for the full control effect; nearly all actives have a fitted effect of over 65% in size
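Inhibition of TGF-beta-driven CAGA-GFP reporter expression in HEPG2 cells is measured by cellular GFP fluorescence after 18 h stimulation with 500 pg/mL recombinant TGF-beta in 1% FBS medium at 37 degrees C.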
ATXN2 expr inh = ATXN2 expression inhibition. HEK-293 ATXN2-luciferase reporter, luminescence, 24 h. Potency, µM (highest dose often 57 µM), for the others: top-dose activity change, negative = inhibition, usual class: inhibitors. 360,000 compounds, 0.72% hits. AID 1745845; note: % is set by controls: 0 for no effect and ±100 for the full control effect; nearly all actives have a fitted effect of over 55% in size
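ATXN2-luciferase reporter cells (luciferase flanked by upstream and downstream ATXN2 gene portions) were treated 24 h at 37 °C with compounds at up to 57 uM. SteadyGlo luminescence gave expression; GF-AFC fluorescence gave viability.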
Nrf2 inh = blocks Nrf2 signaling | A549 ARE-Fluc reporter, luciferase luminescence, 18-24 h | Potency, µM (series often up to 46 µM), for inactives: top-dose activity change, negative = inhibition, hits mostly inhibitors | 360,000 compounds, 2.1% hits | AID 504444; note: % is set by controls: 0 for no effect and ±100 for the full control effect; nearly all actives have a fitted effect of over 60% in size
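A549 ARE_Fluc cells, 5000/well, 5% FBS OPTI-MEM; compounds in dose-response, 18-24 h at 37 °C/5% CO2; CellTiter-Fluor viability read (Ex 405/Em 525), then BugLite luciferase luminescence = Nrf2 activity.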
* = called active by the depositor; i = inactive; ? = inconclusive; / = not tested or not shown; [ ] = another dose, or the depositor's remark. Most compounds without a hit are left out; they make up all but 3.8% or so of the library. Calls come from the whole dose curve; as a rule, active = well fitted curve in the direction sought with a large enough effect; inconclusive = small, poorly fitted or top-dose-only effect, or another doubt; inactive = no such curve, though single readings can be large; an effect the other way counts as inactive or inconclusive. Potency is the fitted concentration of half-maximal effect.

SMILES	A549 viability	HepG2 tox	S2 tox	TGFb inhibitor	ATXN2 expr inh	Nrf2 inh
COc1cccc(CNC(=O)CSc2c3c(nc4ccc(Cl)cc24)CCCC3)c1OC	-19.6%	-57.3%	/	?	/	?
Cc1ccc(C)c(N2CCN(CCCNC(=O)c3cnn(-c4ccccc4)c3C3CCN(C(=O)OC(C)(C)C)CC3)CC2)c1	?	-19.5%	/	0.0%	/	18.4µM*
CCN1CCN(C(=O)CS(=O)(=O)Cc2nc(-c3ccccc3C)oc2C)CC1	-0.8%	-7.8%	i	0.3%	-15.3%	-6.6%
CCCOC(=O)CSC1=C(C#N)C(c2ccccc2OCC)C(C#N)C(=O)N1 (stereo unspecified)	-17.2%	-20.7%	i	1.0%	6.3%	-24.2%
Cc1cc([N+](C)(C)C)cc(C)c1/C=C/c1ccnc2ccccc12	/	-15.4%	/	-12.5%	/	/
CCOC(=O)CS(=O)(=O)c1nc(-c2ccc(F)cc2)cc(C(F)(F)F)n1	?	-95.8%	/	?	?	16.4µM*
COc1ccc(NC(=O)c2cc3ccc(O)cc3o/c2=N\O)cc1	?	-33.1%	i	-1.1%	19.7%	2.06µM*
COc1ccc(CNC(=O)c2ccc3c(=O)n4c(nc3c2)CCCCC4)cc1OC	-13.9%	-1.3%	i	-29.0%	-16.7%	6.51µM*
CCc1c(C2(O)CCCCC2)[nH]c2ccc(C(F)(F)F)cc12	-4.4%	-109.8%	/	11.2µM*	-62.7%	2.4%
COC(=O)c1cc(C)nc2c1c(=O)nc(SCc1cccc(C(F)(F)F)c1)n2C1CC1	-0.6%	-5.7%	/	-0.1%	/	/
CCCCCCC[n+]1ccc(/C=C/c2c[nH]c3ccccc23)c2ccccc21	/	12.6µM*	/	7.08µM*	/	/
N#C/C(=C\c1ccc(-c2ccc(Cl)c(C(=O)O)c2)o1)c1nc2ccccc2[nH]1	-15.6%	2.4%	/	31.3%	/	11.4%
Cc1ccccc1NC(=S)NCc1ccc2c(c1)cc(C)n2C	7.2%	-53.5%	?	11.2µM*	?	3.0%
CN(C(=O)CSc1cc(C(=O)c2nccn2C)c2ccccc2n1)c1ccccc1	-1.1%	-24.0%	?	14.1µM*	-4.9%	4.1%
O=[N+]([O-])c1cc(-c2ccccc2)cc([N+](=O)[O-])c1O	?	-20.6%	i	?	-14.2%	16.4µM*
CCCCCCN1C[C@H](n2cc(C3CC3)nn2)[C@@H](O)C[C@@H]1c1ccc(C)cc1	/	15.8µM*	/	14.1µM*	?	/
CCCN(CCC)CC(O)Cn1cc(/C=C/C(=O)c2ccccc2)c2ccccc21 (stereo unspecified)	-9.1%	12.6µM*	?	?	-8.0%	0.1%
O=C(CN1C(=O)/C(=C/c2cccc(Br)c2)SC1=S)N1CCCC1	0.4%	-2.9%	?	-24.8%	51.9%	17.0%
Cc1nn2c(NCc3ccccn3)cc(C(C)(C)C)nc2c1-c1ccccc1	1.0%	-57.4%	?	?	-29.1%	?
CC(=O)Nc1cc[n+](C(C)C(=O)c2ccc(Cl)cc2)cc1 (stereo unspecified)	1.3%	-18.2%	i	-1.6%	-20.0%[2.22 µM]	-17.9%
CCc1cccc(C)c1NC(=O)CSc1nc2ccc(N3C(=O)c4ccccc4C3=O)cc2s1	-6.4%	3.1%	i	-4.2%	-20.0%	?
CCc1cccc(NC(=O)CC2Oc3ccc(C)cc3NC2=O)c1 (stereo unspecified)	-0.7%	-20.1%	/	-7.0%	/	15.3%
COc1ccc(NS(=O)(=O)c2ccc(N3CCOCC3)c(NC(=O)c3ccc(F)cc3)c2)cc1	-9.5%	-36.6%	i	-2.5%	-28.0%	9.2µM*
COc1cccc(NC(=O)C(=O)NCC(c2ccc3c(c2)OCO3)N2CCOCC2)c1 (stereo unspecified)	-0.8%	-46.7%	i	-12.1%	63.7%	/
Cc1ccc(-c2nn3c(C)nnc3c3ccccc23)cc1S(=O)(=O)NC(C)(C)CO	?	-18.4%	?	-17.4%	-15.2%	11.6µM*
SMILES	A549 viability	HepG2 tox	S2 tox	TGFb inhibitor	ATXN2 expr inh	Nrf2 inh
CC(=O)Nc1cccc(-c2csc(C(C)(O)c3cccc(F)c3)n2)c1 (stereo unspecified)	/	-8.5%	i	-2.0%	-16.1%	/
Cc1c(Cl)cccc1NC(=O)C(=O)NCCc1csc(-c2ccc(C(F)(F)F)cc2)n1	-2.4%	-3.4%	/	-11.6%	/	/
CCc1ccccc1NC(=O)CN1CCCN(Cc2cc(C)ccc2C)S1(=O)=O	-10.7%	-35.0%	/	17.8µM*	/	?
CC1=NC(=O)C(N=Nc2cccc(C(=O)O)c2)N1c1ccccc1 (stereo unspecified)	-15.7%	-7.1%	?	-14.8%	8.91µM*	?
CC(C)N(CCCNC(=O)Cn1c(=O)c2cccn2c2ccccc21)Cc1ccccc1	-0.7%	-6.2%	i	-14.2%	-15.8%	3.5%
CCSc1nc2sc3c(c2c(=O)n1-c1ccc(OC)cc1)CCN(C)C3	-1.6%	11.0%	i	0.4%	-17.5%	23.1µM*
CC(C)Cn1c(N)c(C(=O)CSc2ncnc3sc4c(c23)CCCC4)c(=O)n(C)c1=O	0.1%	-5.6%	i	-3.2%	0.0%	9.9%
O=C(c1ccc2c(c1)OCO2)N1CCN(CCN2C(=O)c3cccc4cccc(c34)C2=O)CC1	3.1%	-40.1%	i	-0.7%	-3.0%	1.3%
O=C(CNC(=O)c1cccc(Cl)c1)OC(C(=O)Nc1cc(C(F)(F)F)ccc1Cl)c1ccccc1 (stereo unspecified)	-25.4%	/	/	/	/	23.1µM*
O=C(Nc1ccccc1)c1ccc(S(=O)(=O)NCC2CCCO2)cc1 (stereo unspecified)	0.9%	-2.3%	i	-15.1%	12.2%	2.6%
CCOC(=O)NC(=O)COC(=O)CCCSc1nc2ccccc2s1	-10.0%	-1.7%	i	-6.9%	?	18.4µM*
CC(Oc1ccccc1F)C(=O)NNC(=O)CC(C)c1ccccc1 (stereo unspecified)	-0.3%	0.891µM*	i	-16.4%	6.8%	5.1%
Cc1ccc(-c2nc(CS(=O)(=O)CC(=O)N3CCN(C)CC3)c(C)o2)cc1	-6.1%	-6.0%	i	2.6%	-10.6%	-30.6%
CCC(C)N(C(=O)CSc1nc(C)nc2ccccc12)C1CCS(=O)(=O)C1 (stereo unspecified)	-4.1%	1.2%	?	-20.6%	5.0%	?
CCCCn1cnc2cc(NCc3ccc(OCC)cc3)ccc21	-2.2%	-34.1%	i	10µM*	8.4%	16.3%
COc1ccc(-n2nc3cc(C)c(NC(C)=O)cc3n2)cc1	0.2%	0.6%	i	8.5%	8.91µM*	-28.4%
CN(C)CCCN(C(=O)c1ccco1)c1nc2ccc(Br)cc2s1	-4.5%	-71.6%	?	0.0%	25.1µM*	-26.0%
C=CCn1c(SCC(=O)N(C(C)CC)C2CCS(=O)(=O)C2)nc2ccccc2c1=O (stereo unspecified)	-8.0%	7.08µM*	i	-2.3%	13.3%	-19.0%
